Source: the supplement of paper PMC11732987, “Enantioselective OTUD7B fragment discovery through chemoproteomics screening and high-throughput optimisation” (Communications Chemistry, 2025)

Columns and labels:
Assay in all cases: log2 ratio of Biotin-Ahx-Ub-VS probe labelling (fragment/DMSO); higher = less target engagement (more negative = stronger competition), active = hit call of the paper (q ≤ 0.05, log2 ratio ≤ -1)
Conditions in all cases: compound concentration: 200 uM; treatment time: 3 h
[1] = biological target: T1, USP19 (UniProt O94966)
T1 sequence (whole entry): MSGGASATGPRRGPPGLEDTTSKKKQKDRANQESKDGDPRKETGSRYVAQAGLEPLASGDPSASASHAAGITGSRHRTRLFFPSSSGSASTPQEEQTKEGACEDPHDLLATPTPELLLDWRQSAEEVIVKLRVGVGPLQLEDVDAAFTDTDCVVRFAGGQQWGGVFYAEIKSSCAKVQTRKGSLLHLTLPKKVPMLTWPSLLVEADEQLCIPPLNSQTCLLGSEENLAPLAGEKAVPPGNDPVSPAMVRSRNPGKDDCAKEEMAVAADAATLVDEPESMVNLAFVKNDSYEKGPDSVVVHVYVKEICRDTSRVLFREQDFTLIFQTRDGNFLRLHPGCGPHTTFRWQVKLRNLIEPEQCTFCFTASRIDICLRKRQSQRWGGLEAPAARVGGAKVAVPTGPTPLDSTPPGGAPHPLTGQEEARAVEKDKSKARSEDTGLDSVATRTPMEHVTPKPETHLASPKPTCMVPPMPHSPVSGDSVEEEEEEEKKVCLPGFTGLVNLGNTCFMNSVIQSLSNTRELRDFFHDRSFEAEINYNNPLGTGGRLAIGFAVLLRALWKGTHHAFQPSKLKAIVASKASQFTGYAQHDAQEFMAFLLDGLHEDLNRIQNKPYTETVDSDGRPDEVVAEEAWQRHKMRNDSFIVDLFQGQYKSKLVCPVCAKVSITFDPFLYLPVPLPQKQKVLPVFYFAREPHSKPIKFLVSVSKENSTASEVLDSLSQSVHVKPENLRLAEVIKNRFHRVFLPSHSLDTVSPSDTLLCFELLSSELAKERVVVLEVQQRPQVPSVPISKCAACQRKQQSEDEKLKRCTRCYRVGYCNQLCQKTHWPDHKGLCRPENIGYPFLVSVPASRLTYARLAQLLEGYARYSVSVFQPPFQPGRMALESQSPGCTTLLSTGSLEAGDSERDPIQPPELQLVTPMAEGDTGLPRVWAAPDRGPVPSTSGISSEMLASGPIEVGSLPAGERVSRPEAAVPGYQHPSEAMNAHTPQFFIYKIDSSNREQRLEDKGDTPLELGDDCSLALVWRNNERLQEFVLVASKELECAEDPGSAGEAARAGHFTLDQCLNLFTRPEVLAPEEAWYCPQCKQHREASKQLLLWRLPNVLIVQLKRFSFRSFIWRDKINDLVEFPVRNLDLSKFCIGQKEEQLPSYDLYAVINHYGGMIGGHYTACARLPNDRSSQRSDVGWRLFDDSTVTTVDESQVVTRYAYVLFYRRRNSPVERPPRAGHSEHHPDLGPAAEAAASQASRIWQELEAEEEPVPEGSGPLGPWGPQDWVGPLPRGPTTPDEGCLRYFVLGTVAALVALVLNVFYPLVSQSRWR
In short: (§1)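 Global-median-normalised Spectronaut label-free quantities were compared by unpaired t-test, and values are average log2 ratios of fragment over vehicle. Only proteins with ≥2 unique peptides were used. HEK293T lysate (495 µg per sample) was treated in triplicate with fragment at 200 µM or vehicle for 3 h and then with Biotin-Ahx-Ub-VS at 0.5 µM final for 1 h. Labelled DUBs were then NeutrAvidin-enriched, digested with LysC and trypsin, and run by diaPASEF LC-MS/MS.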

[2] = biological target: T2, USP22 (UniProt Q9UPT9)
T2 sequence (whole entry): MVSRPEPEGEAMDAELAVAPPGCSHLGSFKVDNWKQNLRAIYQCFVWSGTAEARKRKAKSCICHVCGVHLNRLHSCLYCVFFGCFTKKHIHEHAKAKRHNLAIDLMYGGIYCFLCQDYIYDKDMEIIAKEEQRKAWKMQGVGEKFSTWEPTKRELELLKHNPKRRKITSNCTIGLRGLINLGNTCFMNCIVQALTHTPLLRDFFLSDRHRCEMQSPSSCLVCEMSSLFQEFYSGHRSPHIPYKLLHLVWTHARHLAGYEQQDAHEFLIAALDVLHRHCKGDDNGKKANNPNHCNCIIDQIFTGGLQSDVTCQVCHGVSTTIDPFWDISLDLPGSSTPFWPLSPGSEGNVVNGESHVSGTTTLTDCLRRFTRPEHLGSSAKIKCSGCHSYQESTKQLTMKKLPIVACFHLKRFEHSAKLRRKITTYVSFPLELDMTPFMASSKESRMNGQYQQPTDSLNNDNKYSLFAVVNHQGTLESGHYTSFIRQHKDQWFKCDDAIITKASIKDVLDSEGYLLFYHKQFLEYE
In short: as §1

[3] = biological target: USP24 (UniProt Q9UPU5)
USP24, sequence (Q9UPU5 whole entry): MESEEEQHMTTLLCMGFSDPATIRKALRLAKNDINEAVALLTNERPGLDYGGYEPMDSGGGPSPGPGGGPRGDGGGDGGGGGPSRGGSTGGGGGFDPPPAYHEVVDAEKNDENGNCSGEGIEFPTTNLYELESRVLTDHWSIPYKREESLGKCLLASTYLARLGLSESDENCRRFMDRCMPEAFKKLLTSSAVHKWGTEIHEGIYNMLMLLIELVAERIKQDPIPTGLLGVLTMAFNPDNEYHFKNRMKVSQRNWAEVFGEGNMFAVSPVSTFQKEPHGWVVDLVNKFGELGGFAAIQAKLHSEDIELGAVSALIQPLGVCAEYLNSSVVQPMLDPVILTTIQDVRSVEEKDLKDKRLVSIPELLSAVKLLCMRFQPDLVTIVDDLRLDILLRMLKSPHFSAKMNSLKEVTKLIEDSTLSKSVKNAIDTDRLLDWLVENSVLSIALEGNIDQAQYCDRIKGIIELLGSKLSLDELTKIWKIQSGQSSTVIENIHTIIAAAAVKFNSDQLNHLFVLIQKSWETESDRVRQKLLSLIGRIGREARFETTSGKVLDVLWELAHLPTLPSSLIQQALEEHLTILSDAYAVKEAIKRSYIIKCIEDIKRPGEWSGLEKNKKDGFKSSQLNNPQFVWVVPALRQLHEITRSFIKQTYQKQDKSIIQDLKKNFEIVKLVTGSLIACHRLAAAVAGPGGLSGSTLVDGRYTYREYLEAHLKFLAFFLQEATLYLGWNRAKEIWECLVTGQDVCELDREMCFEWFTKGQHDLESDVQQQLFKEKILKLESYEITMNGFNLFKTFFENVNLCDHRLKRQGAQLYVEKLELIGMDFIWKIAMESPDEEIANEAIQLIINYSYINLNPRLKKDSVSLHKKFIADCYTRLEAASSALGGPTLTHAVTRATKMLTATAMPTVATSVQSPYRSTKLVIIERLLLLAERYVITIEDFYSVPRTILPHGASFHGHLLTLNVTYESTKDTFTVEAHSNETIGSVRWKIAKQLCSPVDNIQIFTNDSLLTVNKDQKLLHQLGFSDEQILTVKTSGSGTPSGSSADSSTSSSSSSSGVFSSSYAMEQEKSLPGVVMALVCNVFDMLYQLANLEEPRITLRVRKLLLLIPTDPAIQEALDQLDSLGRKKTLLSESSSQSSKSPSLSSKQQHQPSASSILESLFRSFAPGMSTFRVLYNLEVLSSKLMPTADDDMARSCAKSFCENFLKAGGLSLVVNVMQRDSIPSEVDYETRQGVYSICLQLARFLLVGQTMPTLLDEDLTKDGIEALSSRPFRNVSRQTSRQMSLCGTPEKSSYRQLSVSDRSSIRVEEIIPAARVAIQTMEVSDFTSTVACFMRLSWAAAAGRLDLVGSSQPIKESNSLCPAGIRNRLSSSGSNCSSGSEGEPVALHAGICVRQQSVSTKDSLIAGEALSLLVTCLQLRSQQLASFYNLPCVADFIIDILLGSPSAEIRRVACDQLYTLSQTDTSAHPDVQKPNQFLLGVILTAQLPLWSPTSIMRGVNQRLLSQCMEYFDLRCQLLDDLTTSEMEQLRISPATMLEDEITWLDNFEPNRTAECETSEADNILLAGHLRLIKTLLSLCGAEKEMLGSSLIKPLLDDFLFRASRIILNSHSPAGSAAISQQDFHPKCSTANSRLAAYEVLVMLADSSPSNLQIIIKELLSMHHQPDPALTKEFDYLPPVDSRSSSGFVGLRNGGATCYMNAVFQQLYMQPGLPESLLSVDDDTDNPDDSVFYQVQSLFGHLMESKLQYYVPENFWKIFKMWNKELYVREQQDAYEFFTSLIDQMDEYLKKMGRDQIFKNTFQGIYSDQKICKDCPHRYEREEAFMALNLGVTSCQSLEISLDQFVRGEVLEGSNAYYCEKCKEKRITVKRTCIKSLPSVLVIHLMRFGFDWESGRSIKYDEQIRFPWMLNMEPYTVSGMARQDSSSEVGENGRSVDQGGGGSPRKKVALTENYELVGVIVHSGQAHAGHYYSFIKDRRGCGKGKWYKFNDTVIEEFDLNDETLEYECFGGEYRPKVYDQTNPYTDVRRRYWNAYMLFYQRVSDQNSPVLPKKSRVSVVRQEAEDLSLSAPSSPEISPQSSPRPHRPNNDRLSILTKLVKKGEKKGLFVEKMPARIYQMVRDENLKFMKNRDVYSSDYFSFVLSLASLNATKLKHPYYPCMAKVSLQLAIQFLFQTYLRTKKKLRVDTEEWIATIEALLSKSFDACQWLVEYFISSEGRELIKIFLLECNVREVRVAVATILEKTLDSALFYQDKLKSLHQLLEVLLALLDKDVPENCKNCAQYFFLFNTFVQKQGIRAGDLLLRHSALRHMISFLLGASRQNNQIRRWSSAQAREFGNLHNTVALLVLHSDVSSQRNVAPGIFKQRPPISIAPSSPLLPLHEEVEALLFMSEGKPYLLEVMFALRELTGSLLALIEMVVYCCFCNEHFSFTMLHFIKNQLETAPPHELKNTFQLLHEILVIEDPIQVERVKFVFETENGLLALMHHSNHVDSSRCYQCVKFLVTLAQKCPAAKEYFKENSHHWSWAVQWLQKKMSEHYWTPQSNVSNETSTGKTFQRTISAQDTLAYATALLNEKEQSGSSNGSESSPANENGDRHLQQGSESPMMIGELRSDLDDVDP
In short: as §1

[4] = biological target: T3, USP25 (UniProt Q9UHP3)
T3 sequence (whole entry): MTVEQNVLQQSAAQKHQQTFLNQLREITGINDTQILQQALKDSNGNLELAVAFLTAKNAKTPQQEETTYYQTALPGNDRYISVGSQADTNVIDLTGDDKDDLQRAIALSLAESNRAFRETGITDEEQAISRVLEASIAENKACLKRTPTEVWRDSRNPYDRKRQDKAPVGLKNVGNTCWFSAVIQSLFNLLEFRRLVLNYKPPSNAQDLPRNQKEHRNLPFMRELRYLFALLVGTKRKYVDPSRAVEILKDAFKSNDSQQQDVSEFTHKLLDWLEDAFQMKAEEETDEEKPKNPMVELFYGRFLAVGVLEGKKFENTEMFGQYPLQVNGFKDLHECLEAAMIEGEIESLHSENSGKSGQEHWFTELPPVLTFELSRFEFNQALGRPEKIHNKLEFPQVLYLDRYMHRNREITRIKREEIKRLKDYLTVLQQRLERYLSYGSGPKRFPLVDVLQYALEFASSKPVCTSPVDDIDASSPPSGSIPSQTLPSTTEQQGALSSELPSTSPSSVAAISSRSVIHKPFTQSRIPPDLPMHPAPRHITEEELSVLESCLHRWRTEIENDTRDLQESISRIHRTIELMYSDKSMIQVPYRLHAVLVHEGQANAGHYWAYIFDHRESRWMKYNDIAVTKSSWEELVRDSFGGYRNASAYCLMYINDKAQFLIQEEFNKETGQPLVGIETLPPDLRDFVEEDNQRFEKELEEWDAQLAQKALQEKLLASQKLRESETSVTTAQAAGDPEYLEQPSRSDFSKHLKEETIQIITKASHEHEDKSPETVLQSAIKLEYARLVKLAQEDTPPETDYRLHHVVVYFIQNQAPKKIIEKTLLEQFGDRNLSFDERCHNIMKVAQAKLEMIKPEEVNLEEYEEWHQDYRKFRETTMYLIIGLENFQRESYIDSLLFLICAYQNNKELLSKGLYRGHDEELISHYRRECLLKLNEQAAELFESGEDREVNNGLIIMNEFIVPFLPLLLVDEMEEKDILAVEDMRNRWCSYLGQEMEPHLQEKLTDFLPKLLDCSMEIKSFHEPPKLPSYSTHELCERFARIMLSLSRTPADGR
In short: as §1

[5] = biological target: T4, USP28 (UniProt Q96RU2)
T4 sequence (whole entry): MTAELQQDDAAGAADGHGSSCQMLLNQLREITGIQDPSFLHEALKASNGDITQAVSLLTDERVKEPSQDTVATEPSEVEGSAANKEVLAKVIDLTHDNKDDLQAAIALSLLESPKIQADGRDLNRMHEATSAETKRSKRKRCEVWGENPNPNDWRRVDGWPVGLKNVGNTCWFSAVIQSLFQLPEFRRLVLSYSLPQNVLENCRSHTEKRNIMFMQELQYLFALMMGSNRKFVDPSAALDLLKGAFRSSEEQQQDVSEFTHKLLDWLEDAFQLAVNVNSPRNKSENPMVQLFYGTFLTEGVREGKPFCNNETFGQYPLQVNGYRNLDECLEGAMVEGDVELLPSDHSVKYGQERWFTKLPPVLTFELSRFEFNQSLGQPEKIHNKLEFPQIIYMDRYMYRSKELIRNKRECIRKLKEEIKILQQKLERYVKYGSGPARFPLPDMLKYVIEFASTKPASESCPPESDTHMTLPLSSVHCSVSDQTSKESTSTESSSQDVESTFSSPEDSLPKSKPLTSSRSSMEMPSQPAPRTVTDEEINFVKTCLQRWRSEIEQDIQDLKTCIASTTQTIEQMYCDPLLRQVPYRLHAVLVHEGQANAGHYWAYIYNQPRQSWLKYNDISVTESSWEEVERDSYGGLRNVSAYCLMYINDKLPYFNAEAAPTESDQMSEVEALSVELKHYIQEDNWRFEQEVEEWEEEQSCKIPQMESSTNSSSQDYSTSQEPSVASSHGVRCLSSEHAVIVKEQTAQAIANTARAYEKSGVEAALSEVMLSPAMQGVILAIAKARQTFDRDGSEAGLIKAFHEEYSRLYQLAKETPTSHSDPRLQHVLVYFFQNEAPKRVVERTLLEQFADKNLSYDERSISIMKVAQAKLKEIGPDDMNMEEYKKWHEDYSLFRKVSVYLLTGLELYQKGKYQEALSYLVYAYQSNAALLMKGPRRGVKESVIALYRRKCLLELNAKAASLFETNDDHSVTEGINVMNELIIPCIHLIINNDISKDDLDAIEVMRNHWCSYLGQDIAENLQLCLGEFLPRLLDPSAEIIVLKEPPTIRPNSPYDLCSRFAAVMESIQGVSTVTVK
In short: as §1

Measured: log2 ratio of Biotin-Ahx-Ub-VS probe labelling

O=C(CCl)N1CCC2(CCC(O)CC2)CC1
inactive: [1] 0.0572 | [2] -0.145 | [3] -0.133 | [4] -0.0651 | [5] -0.372
